# What was measured:
# Test in all cases: PBM binding z-score (relative to random genomic background probes); higher = stronger binding; sequences stand for … in GC…GCGATTGACAGCGTAGAATGAAGG
# [1] = tested on: FXR:RXRa (NR concentration 270 nM, RXRa partner concentration 90 nM)
# Outline: (§1)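 Antibodies against each partner of ligand-free nuclear receptor dimers (one per run) detected binding on custom Agilent 4×180K protein-binding microarrays after 1 h incubation. The double-stranded probes had 34-nt variable regions carrying direct-repeat seeds, single-nucleotide variants, half-site ablations and random human genomic background sequences. Binding z-scores, from regression-normalized fluorescence, use the random background probes as reference.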
# [2] = tested on: LXRa:RXRa (NR concentration 270 nM, RXRa partner concentration 90 nM)
# Outline: as §1
# [3] = tested on: LXRa homodimer (NR concentration 270 nM)
# Outline: as §1
# [4] = tested on: LXRb:RXRa (NR concentration 270 nM, RXRa partner concentration 90 nM)
# Outline: as §1
# [5] = tested on: LXRb homodimer (NR concentration 270 nM)
# Outline: as §1
# [6] = tested on: PPARa:RXRa (NR concentration 270 nM, RXRa partner concentration 90 nM)
# Outline: as §1
# [7] = tested on: PPARg:RXRa (NR concentration 180 nM, RXRa partner concentration 90 nM)
# Outline: as §1
# [8] = tested on: PPARg:RXRa 270nM:90nM, anti-RXR (NR concentration 270 nM, RXRa partner concentration 90 nM)
# Outline: as §1
# [9] = tested on: PPARg:RXRa 30nM:10nM, anti-RXR (NR concentration 30 nM, RXRa partner concentration 10 nM)
# Outline: as §1
# [10] = tested on: PPARg:RXRa 90nM:30nM, anti-RXR (NR concentration 90 nM, RXRa partner concentration 30 nM)
# Outline: as §1
# [11] = tested on: PPARg:RXRa DBDmut IVT, anti-RXR (DBD mutation: RXRa K156A/R161A, NR concentration 270 nM, RXRa partner concentration 90 nM)
# Outline: as §1
# [12] = tested on: PPARg:RXRa IVT, anti-PPARg (NR concentration 270 nM, RXRa partner concentration 90 nM)
# Outline: as §1
# [13] = tested on: PPARg DBDmut:RXRa IVT, anti-PPARg (DBD mutation: PPARg1 K132A/R137A, NR concentration 270 nM, RXRa partner concentration 90 nM)
# Outline: as §1
# [14] = tested on: PPARg DBDmut IVT, anti-PPARg (DBD mutation: PPARg1 K132A/R137A, NR concentration 270 nM)
# Outline: as §1
# [15] = tested on: PPARg homodimer (NR concentration 180 nM)
# Outline: as §1
# [16] = tested on: PXR:RXRa (NR concentration 270 nM, RXRa partner concentration 90 nM)
# Outline: as §1
# [17] = tested on: PXR homodimer (NR concentration 270 nM)
# Outline: as §1
# [18] = tested on: RARa:RXR (NR concentration 270 nM, RXRa partner concentration 90 nM)
# Outline: as §1
# [19] = tested on: RARa homodimer (NR concentration 270 nM)
# Outline: as §1
# [20] = tested on: RARb:RXRa (NR concentration 270 nM, RXRa partner concentration 90 nM)
# Outline: as §1
Sequence,PBM binding z-score [1],PBM binding z-score [2],PBM binding z-score [3],PBM binding z-score [4],PBM binding z-score [5],PBM binding z-score [6],PBM binding z-score [7],PBM binding z-score [8],PBM binding z-score [9],PBM binding z-score [10],PBM binding z-score [11],PBM binding z-score [12],PBM binding z-score [13],PBM binding z-score [14],PBM binding z-score [15],PBM binding z-score [16],PBM binding z-score [17],PBM binding z-score [18],PBM binding z-score [19],PBM binding z-score [20]
ATCGAAAGGTCGACGAGGTGAGTAGACACCGTTT,4.89,3.41,-0.158,2.75,0.205,4.45,3.11,3.63,1.22,2.45,0.417,2.09,0.633,0.273,1.49,2.93,0.455,3.91,0.813,3.89
TCATATAGGTGATACAGGTGAAAGTCGGCATCTA,0.938,1.04,0.153,0.984,-0.0198,2.33,1.96,2.94,3.85,3.55,4.78,4.31,1.81,1.2,1.4,0.783,0.342,0.978,1.22,0.996
TCATACAGGTAAACAGGTGAAAGTCCGTAAGTTA,0.989,1.11,0.506,1.2,0.202,2.18,1.6,3.16,4.13,3.71,3.22,2.7,0.361,1.11,1.16,1.03,0.792,1.42,1.16,0.895
ACTTACCGGTCAACGAGGTTATAGCACGCGTATA,2.61,3.17,2.47,1.96,1.3,2.3,1.3,1.2,0.21,0.785,1.22,1.9,0.959,1.45,1.88,2.33,1.42,2.38,1.15,3.08
TCATATAGGTAAGAGGTGAAAGTCGGTGTGGTAA,1.83,1.71,0.368,1.64,-0.0245,4.31,7.08,7.24,6.37,7.94,4.67,4.43,1.44,0.671,1.73,1.31,0.509,2,1.54,1.44
GCTTGGAGGACAAGGTCAGAGCTTTGTCCGTAGA,1.44,1.7,-0.316,1.03,-0.782,2.48,0.977,1.88,0.0499,1.35,1.24,1.71,-1.32,-1.05,0.764,1.76,-0.385,2.05,-0.509,3.48
TCATATAGGTAAATGCTCGGTGAAAGTCCGATCT,1.09,0.864,0.318,0.922,-0.121,1.33,0.611,2.36,3.97,3.11,4.09,1.97,0.975,0.65,0.847,0.631,0.54,0.843,0.605,0.474
ATATGTAGGTTACATCCGGGTCATTCACGCTATG,2.44,4.66,1.9,3.31,1.26,4.8,6.27,5.48,2.76,4.79,7.63,7.57,6.55,5.07,5.81,4.01,1.48,4.11,1.52,2.41
CAAACTAGGCCAAGAGGTCAAAGTCCGCTTCCCG,5.17,5.51,4.77,4.72,1.13,5.68,6.86,6.66,5.68,6.63,6.71,6.57,1.38,0.62,2.87,5.62,1.75,6.34,1.51,4.2

# Source: the supplement of paper PMC6555819
